Results on nine molecules are retold here after PubChem BioAssay (NCI).

Molecules are shown by their SMILES. Where “and” joins values, the source holds several entries; their conditions need not be identical. Equal values may be shown once. Compounds without any hit were thinned out: in the full panel of roughly 79,000, 15% have a hit. The source holds several records for some structures; these can differ, active in one and inactive in another. Calls of active or inactive are those of the source. Rule as the data show it: active = growth inhibition above about 70%; inactive = the rest.

Assay [1] in a line: NCI Yeast Anticancer Drug Screen. Data for the rad50 strain (AID 155).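 Also: 0% = growth of vehicle-only cultures of the same strain.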 The note with it: S. cerevisiae rad50 strain growth inhibition, stronger effect = higher value. A digest of the protocol: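 Vehicle-treated cultures provide the reference for the growth inhibition reported for compound-exposed, repair-deficient yeast.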
A short description of assay [2]: NCI Yeast Anticancer Drug Screen. Data for the mec2-1 strain (AID 157). As to conditions: S. cerevisiae mec2-1 strain, stronger effect = higher value. The procedure, abridged:
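Vehicle-treated cultures served as reference for growth inhibition of compound-exposed mec2-1 yeast.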

Assay [3] in a line: NCI Yeast Anticancer Drug Screen. Data for the sgs1 mgt1 strain (AID 161).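 Also: 0% = growth of cultures given vehicle only.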 The note with it: S. cerevisiae sgs1 mgt1 strain, stronger effect = higher value. A digest of the protocol:
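Genetically altered yeast, compound exposure, growth inhibition relative to vehicle.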

The nature of assay [4]: NCI Yeast Anticancer Drug Screen. Data for the cln2 rad14 strain (AID 165).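 Also: 0% = growth equal to vehicle treated cultures.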 As to conditions: S. cerevisiae cln2 rad14 strain, stronger effect = higher value. A digest of the protocol:
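Each compound was tested on cln2 rad14 yeast. Inhibition of growth was calculated against vehicle-exposed controls.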

Assay [5] is described as follows: NCI Yeast Anticancer Drug Screen. Data for the bub3 strain (AID 167). As to conditions: S. cerevisiae bub3 mutant strain, stronger effect = higher value. A digest of the protocol: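 Mutant yeast screening strain plus compound; vehicle-treated cultures serve as the 0% inhibition reference.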
Assay [6] in a line: NCI Yeast Anticancer Drug Screen. Data for the mlh1 rad18 strain (AID 175). As to conditions: S. cerevisiae mlh1 rad18 strain growth inhibition, stronger effect = higher value. The procedure, abridged:
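Vehicle-treated cultures served as the reference for growth inhibition in a yeast strain carrying DNA damage repair alterations exposed to each compound.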

Where [7] appears, read: at 5.0 µM (retest, dose inferred, filed as 0.5).
[8] abbreviates: at 50.0 µM (retest, dose inferred, filed as 5.0).

For `O=C(O)CN(CCN(CC(=O)O)CC(=O)O)CC(=O)O`, the growth inhibition in assay [1] (setting [7]) is 8% (inactive); in assay [1] (setting [8]), 69% (inactive); in assay [1] (at 50.0 µM), 27.9% (inactive) and 13.8% (inactive) and 43.4% (inactive); in assay [2] (setting [7]), 14% (inactive); in assay [2] (setting [8]) it was 70% (active); in assay [2] (at 50.0 µM), 42.2% (inactive) and 20% (inactive) and 30.6% (inactive). Also, the growth inhibition in assay [3] (setting [7]) was 11% (inactive); in assay [3] (setting [8]) it was 74% (active); in assay [3] (at 50.0 µM), 65.8% (inactive) and 26.2% (inactive) and 57.2% (inactive); in assay [4] (setting [7]), -3% (inactive); in assay [4] (setting [8]), 49% (inactive); in assay [4] (at 50.0 µM) it was -14.9% (inactive) and -22.5% (inactive) and 17.4% (inactive). In addition, the growth inhibition in assay [5] (setting [7]) is 10% (inactive); in assay [5] (setting [8]) it was 66% (inactive); in assay [5] (at 50.0 µM), 60.7% (inactive) and 38% (inactive) and 53.3% (inactive); in assay [6] (setting [7]), 6% (inactive); in assay [6] (setting [8]) it was 70% (active); in assay [6] (at 50.0 µM) it was 44.4% (inactive) and 24.2% (inactive) and 46.9% (inactive).

As for `C[n+]1ccccc1-c1nc(-c2cccc[n+]2C)nc(-c2cccc[n+]2C)n1`, the growth inhibition is 37% (inactive) in assay [1] (setting [7]); 75% (active) in assay [1] (setting [8]); 56.6% (inactive) in assay [1] (at 50.0 µM); 46% (inactive) in assay [2] (setting [7]); 57% (inactive) in assay [2] (setting [8]); 49.6% (inactive) in assay [2] (at 50.0 µM). The growth inhibition in assay [3] (setting [7]) was 23% (inactive); in assay [3] (setting [8]), 69% (inactive); in assay [3] (at 50.0 µM) it was 79.6% (active); in assay [4] (setting [7]), 14% (inactive); in assay [4] (setting [8]) it was 51% (inactive); in assay [4] (at 50.0 µM), 21.9% (inactive). Moreover, the growth inhibition was 19% (inactive) in assay [5] (setting [7]); 73% (active) in assay [5] (setting [8]); 44.9% (inactive) in assay [5] (at 50.0 µM); 37% (inactive) in assay [6] (setting [7]); 82% (active) in assay [6] (setting [8]); 84.2% (active) in assay [6] (at 50.0 µM).

Take `O=[As]c1ccc([N+](=O)[O-])cc1` (configuration not stated): the growth inhibition in assay [1] (setting [7]) was 80% (active); in assay [1] (setting [8]), 100% (active); in assay [1] (at 50.0 µM), 99.6% (active); in assay [2] (setting [7]) it was 89% (active); in assay [2] (setting [8]), 100% (active); in assay [2] (at 50.0 µM), 99.7% (active). The growth inhibition is 39% (inactive) in assay [3] (setting [7]); 99% (active) in assay [3] (setting [8]); 99.7% (active) in assay [3] (at 50.0 µM); 58% (inactive) in assay [4] (setting [7]); 98% (active) in assay [4] (setting [8]); 98.9% (active) in assay [4] (at 50.0 µM). Further, the growth inhibition in assay [5] (setting [7]) was 99% (active); in assay [5] (setting [8]) it was 100% (active); in assay [5] (at 50.0 µM), 99.3% (active); in assay [6] (setting [7]) it was 89% (active); in assay [6] (setting [8]) it was 99% (active); in assay [6] (at 50.0 µM) it was 99.5% (active).

For `C[CH2][Hg][Cl]`, the growth inhibition in assay [1] (setting [7]) was 99% (active) and 48% (inactive); in assay [1] (setting [8]), 99% (active); in assay [1] (at 50.0 µM), 93.1% (active); in assay [2] (setting [7]) it was 100% (active) and 46% (inactive); in assay [2] (setting [8]) it was 100% (active) and 93% (active); in assay [2] (at 50.0 µM), 95% (active). For the same molecule, the growth inhibition in assay [3] (setting [7]) is 100% (active); in assay [3] (setting [8]) it was 100% (active) and 99% (active); in assay [3] (at 50.0 µM) it was 94.5% (active); in assay [4] (setting [7]), 99% (active) and 86% (active); in assay [4] (setting [8]), 99% (active); in assay [4] (at 50.0 µM), 93.3% (active). Further, the growth inhibition in assay [5] (setting [7]) is 100% (active); in assay [5] (setting [8]), 99% (active); in assay [5] (at 50.0 µM) it was 93.7% (active); in assay [6] (setting [7]) it was 99% (active) and 35% (inactive); in assay [6] (setting [8]) it was 99% (active); in assay [6] (at 50.0 µM), 93.2% (active).

For the molecule `S=P(Nc1ccccc1)(Nc1ccccc1)Nc1ccccc1`, the growth inhibition in assay [1] (setting [7]) was 21% (inactive); in assay [1] (setting [8]) it was 94% (active); in assay [1] (at 50.0 µM), 96.8% (active); in assay [2] (setting [7]) it was 18% (inactive); in assay [2] (setting [8]) it was 94% (active); in assay [2] (at 50.0 µM), 98% (active). The growth inhibition in assay [3] (setting [7]) was 12% (inactive); in assay [3] (setting [8]), 95% (active); in assay [3] (at 50.0 µM) it was 96.8% (active); in assay [4] (setting [7]), 7% (inactive); in assay [4] (setting [8]) it was 94% (active); in assay [4] (at 50.0 µM), 97.7% (active). In addition, the growth inhibition in assay [5] (setting [7]) is 19% (inactive); in assay [5] (setting [8]), 92% (active); in assay [5] (at 50.0 µM), 98.2% (active); in assay [6] (setting [7]) it was 23% (inactive); in assay [6] (setting [8]), 94% (active); in assay [6] (at 50.0 µM) it was 96.8% (active).

With `O=C(CI)NCc1ccccc1`, the growth inhibition in assay [1] (setting [7]) was 22% (inactive); in assay [1] (setting [8]), 98% (active); in assay [1] (at 50.0 µM) it was 97.8% (active); in assay [2] (setting [7]), 29% (inactive); in assay [2] (setting [8]) it was 99% (active); in assay [2] (at 50.0 µM), 99.2% (active). Besides, the growth inhibition in assay [3] (setting [7]) was 41% (inactive); in assay [3] (setting [8]) it was 99% (active); in assay [3] (at 50.0 µM), 99% (active); in assay [4] (setting [7]), 12% (inactive); in assay [4] (setting [8]) it was 99% (active); in assay [4] (at 50.0 µM), 97.8% (active). Further, the growth inhibition was 31% (inactive) in assay [5] (setting [7]); 99% (active) in assay [5] (setting [8]); 99% (active) in assay [5] (at 50.0 µM); 55% (inactive) in assay [6] (setting [7]); 99% (active) in assay [6] (setting [8]); 99.2% (active) in assay [6] (at 50.0 µM).

With `[Se]C(=NCc1ccccc1)NCc1ccccc1`, the growth inhibition in assay [1] (setting [7]) is 29% (inactive); in assay [1] (setting [8]), 61% (inactive); in assay [1] (at 50.0 µM) it was 93.3% (active); in assay [2] (setting [7]), 4% (inactive); in assay [2] (setting [8]), 15% (inactive); in assay [2] (at 50.0 µM) it was 6.1% (inactive). Further, the growth inhibition is 2% (inactive) in assay [3] (setting [7]); 19% (inactive) in assay [3] (setting [8]); 19.2% (inactive) in assay [3] (at 50.0 µM); -1% (inactive) in assay [4] (setting [7]); -7% (inactive) in assay [4] (setting [8]); -102% (inactive) in assay [4] (at 50.0 µM). For the same molecule, the growth inhibition was 3% (inactive) in assay [5] (setting [7]); 18% (inactive) in assay [5] (setting [8]); 46.2% (inactive) in assay [5] (at 50.0 µM); 8% (inactive) in assay [6] (setting [7]); 29% (inactive) in assay [6] (setting [8]); 52.4% (inactive) in assay [6] (at 50.0 µM).

For the molecule `ClCCN(CCCl)CCN1c2ccccc2Sc2ccc(Cl)cc21`, the growth inhibition in assay [1] (setting [7]) is 0% (inactive); in assay [1] (setting [8]), 69% (inactive); in assay [1] (at 50.0 µM), 99% (active); in assay [2] (setting [7]), 1% (inactive); in assay [2] (setting [8]) it was 75% (active); in assay [2] (at 50.0 µM), 96.2% (active). Moreover, the growth inhibition in assay [3] (setting [7]) is 0% (inactive); in assay [3] (setting [8]) it was 97% (active); in assay [3] (at 50.0 µM) it was 99.5% (active); in assay [4] (setting [7]), -1% (inactive); in assay [4] (setting [8]), 49% (inactive); in assay [4] (at 50.0 µM) it was 98.5% (active). Besides, the growth inhibition in assay [5] (setting [7]) was -2% (inactive); in assay [5] (setting [8]), 80% (active); in assay [5] (at 50.0 µM) it was 97.1% (active); in assay [6] (setting [7]), 3% (inactive); in assay [6] (setting [8]), 95% (active); in assay [6] (at 50.0 µM) it was 98.9% (active).

For `CC1(C)N([O-])[N+](=O)C1(C)Br` (configuration not stated), the growth inhibition in assay [1] (setting [7]) was 23% (inactive); in assay [1] (setting [8]), 15% (inactive); in assay [1] (at 50.0 µM) it was -2.45% (inactive); in assay [2] (setting [7]), 19% (inactive); in assay [2] (setting [8]) it was 13% (inactive); in assay [2] (at 50.0 µM), -10.3% (inactive). Further, the growth inhibition in assay [3] (setting [7]) is 21% (inactive); in assay [3] (setting [8]), 24% (inactive); in assay [3] (at 50.0 µM), -20.2% (inactive); in assay [4] (setting [7]), 12% (inactive); in assay [4] (setting [8]), 24% (inactive); in assay [4] (at 50.0 µM), 19.5% (inactive). The growth inhibition in assay [5] (setting [7]) is 19% (inactive); in assay [5] (setting [8]), 20% (inactive); in assay [5] (at 50.0 µM), 5.55% (inactive); in assay [6] (setting [7]), 20% (inactive); in assay [6] (setting [8]) it was 15% (inactive); in assay [6] (at 50.0 µM), 11.4% (inactive).
